Values joined by “and” are separate entries in the source; they are usually repeats but may differ in a detail not shown here. Equal entries are not always repeated. Records with an inconclusive call do not appear. Active and inactive are the calls of the source. Unless noted, calls come from the whole dose curve.
% is set by controls: 0 for no effect and ±100 for the full control effect; potency is the fitted concentration of half-maximal effect.

Chain of Peroxisome proliferator-activated receptor gamma (Homo sapiens) (P37231 whole entry, looked up): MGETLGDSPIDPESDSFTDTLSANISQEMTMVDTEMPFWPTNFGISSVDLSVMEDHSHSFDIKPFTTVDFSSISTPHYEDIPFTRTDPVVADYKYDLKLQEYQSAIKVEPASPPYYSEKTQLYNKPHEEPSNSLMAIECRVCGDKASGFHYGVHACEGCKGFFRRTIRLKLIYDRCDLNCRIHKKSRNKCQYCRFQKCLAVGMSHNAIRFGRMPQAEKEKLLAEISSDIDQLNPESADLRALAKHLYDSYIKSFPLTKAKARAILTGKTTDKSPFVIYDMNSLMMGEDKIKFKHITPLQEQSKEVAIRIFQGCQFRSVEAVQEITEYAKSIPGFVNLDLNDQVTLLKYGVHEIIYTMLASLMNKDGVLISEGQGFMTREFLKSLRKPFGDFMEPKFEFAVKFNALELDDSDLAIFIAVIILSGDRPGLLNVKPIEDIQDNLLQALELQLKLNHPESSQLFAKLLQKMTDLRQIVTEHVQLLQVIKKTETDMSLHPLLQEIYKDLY

For the first experiment, the target named is Peroxisome proliferator-activated receptor gamma (Homo sapiens) (UniProt P37231). Briefly: qHTS assay to identify small molecule antagonists of the peroxisome proliferator-activated receptor gamma (PPARg) signaling pathway (AID 743191). Note: nearly all actives have a fitted effect of over 30% in size. Conditions: HEK293H PPARg-UAS-bla, beta-lactamase ratio, antagonist, 17 h; series mostly up to 62.6 µM; ratio activity, negative = inhibition: at the top concentration. The gist of the method:
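GeneBLAzer PPARg UAS-bla HEK293H cells, 5 h post-plating, exposed to compounds 17 h at 37C. LiveBLAzer B/G FRET substrate added for 1 h at room temperature; beta-lactamase reporter read by fluorescence intensity.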
Take `CC(=O)/C=C/c1ccc2c(c1)OCO2`: the Potency is 12.4 µM (active).

Turning to `CCN(CC)c1c([N+](=O)[O-])cc(C(F)(F)F)c(N)c1[N+](=O)[O-]`, the “ratio activity, negative = inhibition” value is -11.8% (inactive).

With `Cc1c(Cl)c(=O)oc2cc(OP(=O)(OCCCl)OCCCl)ccc12`, the “ratio activity, negative = inhibition” value is -12.5% (inactive).

With `CC(c1ccc(O)cc1)c1ccc(O)cc1`, the Potency was 36.5 µM (active).

System in the next experiment: not listed separately
Briefly: qHTS assay to identify small molecule antagonists of the peroxisome proliferator-activated receptor gamma (PPARg) signaling pathway - cell viability counter screen (AID 743194; active = well fitted cell-killing curve with a large enough effect in the repeat runs; note: nearly all actives have a fitted effect of over 55% in size). The conditions noted are these: PPARg-bla HEK293H viability, CellTiter-Glo luminescence, 17 h; Potency: co-treated with 50 nM rosiglitazone unless noted; series mostly up to 62.6 µM; activity change, negative = cytotoxicity: at the top concentration. In short, it runs like this: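 Cytotoxicity counter screen in PPARg-bla HEK293H cells, same wells as reporter assay. Compounds plus 50 nM rosiglitazone (final) for 17 h at 37 C, then viability read by CellTiter-Glo luminescence.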
On the technique in general: Quantitative high-throughput screening tests each substance at several concentrations.
For the molecule `ClC1=C(Cl)C2(Cl)C3C(Cl)C(Cl)CC3C1(Cl)C2(Cl)Cl` (configuration not stated), the Potency was 24.5 µM (active).

With `O=C/C(Cl)=C(/Cl)C(=O)O`, the “activity change, negative = cytotoxicity” value is -28.6% (inactive).

`Oc1ccc(C2(c3ccc(O)cc3)c3ccccc3-c3ccccc32)cc1`: the Potency is 17.4 µM (active).

For the molecule `O=c1c(C2CC(c3ccc(-c4ccc(Br)cc4)cc3)Cc3ccccc32)c(O)sc2ccccc12` (configuration not stated), the Potency was 13.3 µM (active).

For the molecule `CC(Cc1ccc(C(C)(C)C)cc1)CN1C[C@@H](C)O[C@@H](C)C1` (some centres not stated), the Potency is 49 µM (active).

Turning to `CCN(CC)c1c([N+](=O)[O-])cc(C(F)(F)F)c(N)c1[N+](=O)[O-]`, the “activity change, negative = cytotoxicity” value is -17.5% (inactive).

On to `Nc1ccc(Sc2ccc(N)cc2)cc1`, for which the “activity change, negative = cytotoxicity” value is -35.3% (inactive).

For `O=C(CCCN1CCC2(CC1)C(=O)NCN2c1ccccc1)c1ccc(F)cc1`, the “activity change, negative = cytotoxicity” value was -7.56% (inactive).

`CCCCOCN(C(=O)CCl)c1c(CC)cccc1CC`: the “activity change, negative = cytotoxicity” value is -16.6% (inactive).

Take `CC(c1ccc(O)cc1)c1ccc(O)cc1`: the “activity change, negative = cytotoxicity” value was -0.468% (inactive).

For `CC1(c2ccc(Oc3ccccc3)cc2)OC(=O)N(Nc2ccccc2)C1=O` (configuration not stated), the Potency was 8.76 µM (active).

On to `CCOCn1c(-c2ccc(Cl)cc2)c(C#N)c(Br)c1C(F)(F)F`, for which the Potency was 1.95 µM (active).

Regarding `Oc1c(Br)c(Br)c(Br)c(Br)c1Br`, the Potency was 49.3 µM (active).

For the molecule `Oc1cc(Cl)c(Cl)c(Cl)c1`, the Potency was 13.1 µM (active).

Take `ClC1=C(Cl)[C@]2(Cl)[C@@H]3[C@@H]4C[C@@H]([C@H]5O[C@@H]45)[C@@H]3[C@@]1(Cl)C2(Cl)Cl`: the Potency was 43.6 µM (active).

On to `COP(=O)(OC)SCn1c(=O)oc2cc(Cl)cnc21`, for which the “activity change, negative = cytotoxicity” value is -24.7% (inactive).

Turning to `Cn1cc(C2=C(c3cn(C4CCN(Cc5ccccn5)CC4)c4ccccc34)C(=O)NC2=O)c2ccccc21`, the “activity change, negative = cytotoxicity” value is -12.1% (inactive).

Regarding `CCOc1cc(C(C)(C)C)ccc1C1COC(c2c(F)cccc2F)=N1` (configuration not stated), the Potency is 11.8 µM (active).

System in the next experiment: not listed separately
Briefly: qHTS assay for small molecule agonists of the antioxidant response element (ARE) signaling pathway (AID 743202; active = well fitted activation curve with a large enough effect in the signal ratio in the repeat runs, not every such curve was filed as active; the % refers to the signal ratio). Conditions: HepG2 ARE-bla reporter, beta-lactamase FRET, 16 h; series mostly up to 73.3 µM; activation: at the top concentration. The gist of the method:
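Agonist mode reporter screen: HepG2 cells with ARE-controlled beta-lactamase are incubated with test compounds for 16 h at 37 C, and beta-lactamase activity is measured as fluorescence of cleaved B/G FRET substrate.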
In the case of `O=C/C(Cl)=C(/Cl)C(=O)O`, the Potency was 38.5 µM (active) and 27.3 µM (active).

In the case of `c1ccc2c(c1)OCC(C1=NCCN1)O2` (configuration not stated), the Potency is 13.3 µM (active).

On to `CCN(CC)c1c([N+](=O)[O-])cc(C(F)(F)F)c(N)c1[N+](=O)[O-]`, for which the “activation” value is 27.3% (inactive).

For the molecule `O=C(CCCN1CCC2(CC1)C(=O)NCN2c1ccccc1)c1ccc(F)cc1`, the Potency was 2.98 µM (active).

With `Cc1c(Cl)c(=O)oc2cc(OP(=O)(OCCCl)OCCCl)ccc12`, the “activation” value is 6.56% (inactive).

Take `CC(c1ccc(O)cc1)c1ccc(O)cc1`: the Potency is 25.6 µM (active).

Turning to `CC1(c2ccc(Oc3ccccc3)cc2)OC(=O)N(Nc2ccccc2)C1=O` (configuration not stated), the Potency is 0.615 µM (active).

In the case of `CCOc1cc(C(C)(C)C)ccc1C1COC(c2c(F)cccc2F)=N1` (configuration not stated), the Potency was 5.88 µM (active).

System in the next experiment: not listed separately
As to the kind of experiment: qHTS assay for small molecule agonists of the antioxidant response element (ARE) signaling pathway - cell viability counter screen (AID 743203). Note: nearly all actives have a fitted effect of over 55% in size. The conditions noted are these: ARE-bla HepG2 viability, CellTiter-Glo luminescence, 16 h; series mostly up to 73.3 µM; viability change, negative = cytotoxic: at the top concentration. In short, it runs like this: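 HepG2 cells carrying ARE-driven beta-lactamase; 2,000 cells/well; 5 hrs plating; compound pinned from DMSO; 16 hrs 37C/5% CO2; CellTiter-Glo added; 30 min RT; luminescence.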
`ClC1=C(Cl)C2(Cl)C3C(Cl)C(Cl)CC3C1(Cl)C2(Cl)Cl` (configuration not stated): the Potency is 61.1 µM (active).

For `O=C/C(Cl)=C(/Cl)C(=O)O`, the Potency entry is “inactive”.

Regarding `CC(=O)/C=C/c1ccc2c(c1)OCO2`, the “viability change, negative = cytotoxic” value was -0.636% [at 94.8 µM] (inactive).

Turning to `Oc1ccc(C2(c3ccc(O)cc3)c3ccccc3-c3ccccc32)cc1`, the Potency was 27.3 µM (active).

`O=c1c(C2CC(c3ccc(-c4ccc(Br)cc4)cc3)Cc3ccccc32)c(O)sc2ccccc12` (configuration not stated): the Potency is 33.5 µM (active).

As for `COc1cccc2c1C(=O)c1c(O)c3c(c(O)c1C2=O)C[C@@](O)(C(=O)CO)CC3OC1CC(N2CCOC(OC)C2)C(O)C(C)O1` (some centres not stated), the Potency was 9.44 µM (active).

For the molecule `c1ccc2c(c1)OCC(C1=NCCN1)O2` (configuration not stated), the “viability change, negative = cytotoxic” value is 15.8% (inactive).

With `O=C1c2ccccc2C(=O)C1C(=O)C(c1ccccc1)c1ccc(Cl)cc1` (configuration not stated), the Potency is 30.6 µM (active).

For the molecule `c1ccc2cc3c(cc2c1)-c1cccc2cccc-3c12`, the “viability change, negative = cytotoxic” value was 5.07% (inactive).

Regarding `CCN(CC)c1c([N+](=O)[O-])cc(C(F)(F)F)c(N)c1[N+](=O)[O-]`, the “viability change, negative = cytotoxic” value was -0.363% (inactive).

For the molecule `O=C(O)C1C2CCC(O2)C1C(=O)O` (configuration not stated), the Potency result is “inactive”.

Take `O=S(=O)(c1ccc(Cl)cc1)c1ccc(Cl)cc1`: the “viability change, negative = cytotoxic” value is -24.3% [at 94.8 µM] (inactive).

For the molecule `O=C(Nc1ccc2[nH]ccc2c1)c1cc2cc(F)ccc2n1Cc1cccc(F)c1`, the Potency was 30.6 µM (active).

On to `N#C/C=C/C#N`, for which the “viability change, negative = cytotoxic” value was 7.56% [at 94.8 µM] (inactive).

For `CCCCOCN(C(=O)CCl)c1c(CC)cccc1CC`, the Potency is 48.6 µM (active).

Consider `Cc1c(Cl)c(=O)oc2cc(OP(=O)(OCCCl)OCCCl)ccc12`, for which the “viability change, negative = cytotoxic” value was 8.77% (inactive).

On to `CC(c1ccc(O)cc1)c1ccc(O)cc1`, for which the “viability change, negative = cytotoxic” value was 0.404% (inactive).

Turning to `CC1(c2ccc(Oc3ccccc3)cc2)OC(=O)N(Nc2ccccc2)C1=O` (configuration not stated), the Potency is 24.5 µM (active).

Turning to `Oc1c(Br)c(Br)c(Br)c(Br)c1Br`, the Potency was 24.5 µM (active).

On to `COc1cc(C=O)cc2c1[C@H](COC(N)=O)[C@]1(OC(C)=O)ON2C[C@H]2[C@@H]1N2C(C)=O`, for which the Potency was 0.154 µM (active).

As to `ClC1=C(Cl)[C@]2(Cl)[C@@H]3[C@@H]4C[C@@H]([C@H]5O[C@@H]45)[C@@H]3[C@@]1(Cl)C2(Cl)Cl`, the Potency was 54.5 µM (active).

As to `COP(=O)(OC)SCn1c(=O)oc2cc(Cl)cnc21`, the Potency was 48.6 µM (active).

With `N#CC(Cl)Cl`, the “viability change, negative = cytotoxic” value is 9.95% (inactive).

In the case of `O=[N+]([O-])O.O=[N+]([O-])O.[Cd]`, the Potency is 0.611 µM (active).

For the molecule `Cn1cc(C2=C(c3cn(C4CCN(Cc5ccccn5)CC4)c4ccccc34)C(=O)NC2=O)c2ccccc21`, the “viability change, negative = cytotoxic” value was -20.8% (inactive).

Turning to `O=C(O)COc1nc(Cl)c(Cl)cc1Cl`, the “viability change, negative = cytotoxic” value is 20.7% [at 94.8 µM] (inactive).

On to `CS(=O)(=O)c1ccc(C(=O)C2C(=O)CCCC2=O)c([N+](=O)[O-])c1`, for which the “viability change, negative = cytotoxic” value is 17.2% [at 94.8 µM] (inactive).
